This is an account of results in article PMC7862700, “An all-to-all approach to the identification of sequence-specific readers for epigenetic DNA modifications on cytosine”.

Assay in all cases: DAPPL (digital affinity profiling via proximity ligation, sequencing); 10 mM Tris-HCl pH 7.5, 50 mM NaCl, 1 mM DTT, 4% glycerol, room temperature, 30 min; GST-TFs on glutathione beads, 16-mer random dsDNA library, 0.1% formaldehyde crosslink after washing; high values mean tight binding
Holding throughout (settings): protein: recombinant; tags: N-terminal GST; dsDNA, one strand shown

One assay addresses T1, FLI1 (Homo sapiens, UniProt Q01543 1-452).
T1 sequence: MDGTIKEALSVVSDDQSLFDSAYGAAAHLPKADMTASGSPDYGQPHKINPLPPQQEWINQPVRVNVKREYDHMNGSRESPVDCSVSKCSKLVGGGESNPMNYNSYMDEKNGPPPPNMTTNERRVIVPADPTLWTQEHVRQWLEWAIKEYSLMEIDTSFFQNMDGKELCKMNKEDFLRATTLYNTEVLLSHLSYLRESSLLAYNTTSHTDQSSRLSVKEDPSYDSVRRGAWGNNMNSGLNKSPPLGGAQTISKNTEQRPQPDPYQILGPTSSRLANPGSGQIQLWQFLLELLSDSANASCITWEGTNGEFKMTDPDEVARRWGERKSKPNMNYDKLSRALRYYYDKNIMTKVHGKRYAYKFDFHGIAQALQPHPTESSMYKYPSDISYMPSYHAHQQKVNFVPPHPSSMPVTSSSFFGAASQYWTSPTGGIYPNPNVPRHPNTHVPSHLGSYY
Put shortly: (§1)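 Each value of binding signal is a hexamer's read frequency for a factor divided by the same hexamer's frequency in the tag-only sample. Barcoded, bead-captured GST fusions of human transcription factors made in yeast were pooled with that sample and incubated with 200 nmole of a random double-stranded 16-mer DNA library in Tris/NaCl/DTT/glycerol buffer at room temperature for 30 min. Washing, 0.1% formaldehyde crosslinking, proximity ligation, PCR and Illumina NextSeq500 sequencing followed.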

For a further assay, the target named is T2, ELK1 (Homo sapiens, UniProt P19419 1-428).
T2 sequence: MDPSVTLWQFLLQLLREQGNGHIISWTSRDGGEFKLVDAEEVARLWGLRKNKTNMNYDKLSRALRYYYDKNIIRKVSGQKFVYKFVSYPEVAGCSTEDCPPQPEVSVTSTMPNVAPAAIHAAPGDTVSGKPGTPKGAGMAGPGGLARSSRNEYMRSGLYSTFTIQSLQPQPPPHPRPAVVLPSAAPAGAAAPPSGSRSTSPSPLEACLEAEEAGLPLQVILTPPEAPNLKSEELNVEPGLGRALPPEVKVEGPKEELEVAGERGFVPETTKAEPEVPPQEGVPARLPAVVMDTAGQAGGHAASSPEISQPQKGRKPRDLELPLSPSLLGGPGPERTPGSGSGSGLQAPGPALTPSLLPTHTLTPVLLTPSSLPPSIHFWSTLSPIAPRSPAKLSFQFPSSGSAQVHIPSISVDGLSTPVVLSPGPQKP
Put shortly:
as §1

The next assay deals with ELF1 (Homo sapiens, UniProt P32519 1-619). The essentials:
as §1

A further assay concerns the target T3, EHF (Homo sapiens, UniProt Q9NZC4 1-300).
T3 sequence: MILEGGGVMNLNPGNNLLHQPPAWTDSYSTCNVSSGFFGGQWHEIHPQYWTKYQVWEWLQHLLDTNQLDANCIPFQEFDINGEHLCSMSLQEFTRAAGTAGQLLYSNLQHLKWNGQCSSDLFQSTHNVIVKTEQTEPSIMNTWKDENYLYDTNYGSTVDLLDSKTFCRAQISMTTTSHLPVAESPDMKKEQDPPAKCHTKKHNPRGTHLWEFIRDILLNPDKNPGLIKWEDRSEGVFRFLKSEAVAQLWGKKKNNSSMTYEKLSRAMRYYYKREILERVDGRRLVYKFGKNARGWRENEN
Put shortly:
as §1

A further assay addresses SPI1 (Homo sapiens, UniProt P17947 1-270). Put shortly:
as §1

The next assay deals with ELF4 (Homo sapiens, UniProt Q99607 1-663). Put shortly:
as §1

The target of a further assay is T4, ELF3 (Homo sapiens, UniProt P78545 1-371).
T4 sequence: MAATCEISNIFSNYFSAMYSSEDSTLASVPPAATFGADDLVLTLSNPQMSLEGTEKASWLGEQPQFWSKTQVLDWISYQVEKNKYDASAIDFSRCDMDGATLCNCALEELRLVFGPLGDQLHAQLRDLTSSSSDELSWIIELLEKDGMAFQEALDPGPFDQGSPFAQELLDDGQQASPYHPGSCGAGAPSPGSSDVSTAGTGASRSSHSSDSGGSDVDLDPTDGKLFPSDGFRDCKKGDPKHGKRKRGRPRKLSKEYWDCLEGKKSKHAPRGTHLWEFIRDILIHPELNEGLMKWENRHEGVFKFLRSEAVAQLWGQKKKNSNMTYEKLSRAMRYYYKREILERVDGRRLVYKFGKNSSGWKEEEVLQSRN
The essentials: as §1

Another assay deals with CRX (Homo sapiens, UniProt O43186 1-299). Put shortly: as §1
The target of another assay is ETV1 (Homo sapiens, UniProt P50549 1-477). Put shortly:
as §1

A further assay concerns the target T5, ERF (Homo sapiens, UniProt P50548 1-548).
T5 sequence: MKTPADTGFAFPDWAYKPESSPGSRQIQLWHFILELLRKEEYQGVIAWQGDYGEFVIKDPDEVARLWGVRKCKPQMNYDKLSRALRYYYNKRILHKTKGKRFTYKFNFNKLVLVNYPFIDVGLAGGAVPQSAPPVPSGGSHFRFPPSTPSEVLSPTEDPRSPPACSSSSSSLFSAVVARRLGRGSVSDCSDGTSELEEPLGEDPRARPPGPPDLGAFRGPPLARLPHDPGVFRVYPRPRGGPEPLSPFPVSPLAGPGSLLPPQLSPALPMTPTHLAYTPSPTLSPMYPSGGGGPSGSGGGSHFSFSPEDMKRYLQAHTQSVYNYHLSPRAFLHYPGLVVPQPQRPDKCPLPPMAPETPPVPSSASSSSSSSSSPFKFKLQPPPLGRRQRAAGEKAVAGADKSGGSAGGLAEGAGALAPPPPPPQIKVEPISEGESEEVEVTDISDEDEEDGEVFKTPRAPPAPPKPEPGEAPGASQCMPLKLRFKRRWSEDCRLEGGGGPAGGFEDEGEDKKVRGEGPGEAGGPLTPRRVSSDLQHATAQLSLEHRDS
Put shortly: as §1

Another assay addresses T6, ETS2 (Homo sapiens, UniProt P15036 1-469).
T6 sequence: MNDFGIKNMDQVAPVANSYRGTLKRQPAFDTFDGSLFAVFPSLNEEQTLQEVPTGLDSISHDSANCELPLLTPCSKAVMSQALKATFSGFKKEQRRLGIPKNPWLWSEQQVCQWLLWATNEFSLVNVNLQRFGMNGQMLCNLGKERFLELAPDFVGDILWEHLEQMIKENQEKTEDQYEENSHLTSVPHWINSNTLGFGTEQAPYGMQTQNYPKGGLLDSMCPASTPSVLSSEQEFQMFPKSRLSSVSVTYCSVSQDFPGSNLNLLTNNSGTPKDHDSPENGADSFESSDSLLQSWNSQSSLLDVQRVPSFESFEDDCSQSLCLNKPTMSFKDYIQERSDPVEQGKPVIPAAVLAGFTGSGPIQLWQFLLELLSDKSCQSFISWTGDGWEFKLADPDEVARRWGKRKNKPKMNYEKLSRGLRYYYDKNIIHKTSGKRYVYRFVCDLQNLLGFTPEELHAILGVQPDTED
The essentials: as §1

The target of another assay is T7, SPDEF (Homo sapiens, UniProt O95238 1-335).
T7 sequence: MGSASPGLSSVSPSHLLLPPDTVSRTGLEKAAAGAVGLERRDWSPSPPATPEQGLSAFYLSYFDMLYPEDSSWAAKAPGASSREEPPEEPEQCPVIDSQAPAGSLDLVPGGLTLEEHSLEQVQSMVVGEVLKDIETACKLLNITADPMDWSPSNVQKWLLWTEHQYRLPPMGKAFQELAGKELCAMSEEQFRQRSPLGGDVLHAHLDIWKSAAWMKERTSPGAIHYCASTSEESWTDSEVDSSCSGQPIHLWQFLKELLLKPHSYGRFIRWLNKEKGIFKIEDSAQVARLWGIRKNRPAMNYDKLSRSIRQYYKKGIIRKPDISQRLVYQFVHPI
The essentials:
as §1

A further assay concerns the target T8, ETV7 (Homo sapiens, UniProt Q9Y603 1-341).
T8 sequence: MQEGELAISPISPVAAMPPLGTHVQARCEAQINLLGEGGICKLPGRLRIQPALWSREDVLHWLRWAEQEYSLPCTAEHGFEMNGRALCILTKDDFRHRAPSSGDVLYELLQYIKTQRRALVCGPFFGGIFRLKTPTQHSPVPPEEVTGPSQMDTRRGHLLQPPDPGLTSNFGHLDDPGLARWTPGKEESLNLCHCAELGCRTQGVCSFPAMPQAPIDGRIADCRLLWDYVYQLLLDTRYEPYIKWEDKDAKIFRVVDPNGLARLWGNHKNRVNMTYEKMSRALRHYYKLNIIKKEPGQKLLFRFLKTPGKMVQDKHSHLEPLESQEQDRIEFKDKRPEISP
The essentials: as §1

Chain of CRX (O43186 whole entry): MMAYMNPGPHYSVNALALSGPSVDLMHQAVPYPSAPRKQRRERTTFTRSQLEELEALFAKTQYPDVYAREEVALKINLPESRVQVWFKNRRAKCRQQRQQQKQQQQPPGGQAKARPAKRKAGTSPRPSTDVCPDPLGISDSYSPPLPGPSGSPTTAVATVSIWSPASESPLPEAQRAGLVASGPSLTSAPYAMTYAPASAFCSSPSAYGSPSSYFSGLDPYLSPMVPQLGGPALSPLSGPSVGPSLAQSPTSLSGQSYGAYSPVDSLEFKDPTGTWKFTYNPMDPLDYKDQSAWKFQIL
Chain of ETV1 (P50549 whole entry): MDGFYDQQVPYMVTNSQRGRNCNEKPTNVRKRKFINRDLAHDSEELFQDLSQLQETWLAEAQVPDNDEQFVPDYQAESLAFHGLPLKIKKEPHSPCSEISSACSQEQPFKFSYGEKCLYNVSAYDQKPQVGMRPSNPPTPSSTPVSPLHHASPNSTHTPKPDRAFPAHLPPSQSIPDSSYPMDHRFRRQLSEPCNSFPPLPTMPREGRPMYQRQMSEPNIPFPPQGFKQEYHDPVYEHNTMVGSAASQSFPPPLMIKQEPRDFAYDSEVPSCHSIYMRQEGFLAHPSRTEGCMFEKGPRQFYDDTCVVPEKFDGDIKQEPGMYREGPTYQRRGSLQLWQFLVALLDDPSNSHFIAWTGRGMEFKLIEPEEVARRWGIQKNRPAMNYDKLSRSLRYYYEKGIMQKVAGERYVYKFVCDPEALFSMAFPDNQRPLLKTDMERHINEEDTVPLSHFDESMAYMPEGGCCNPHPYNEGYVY
Chain of ELF1 (P32519 whole entry): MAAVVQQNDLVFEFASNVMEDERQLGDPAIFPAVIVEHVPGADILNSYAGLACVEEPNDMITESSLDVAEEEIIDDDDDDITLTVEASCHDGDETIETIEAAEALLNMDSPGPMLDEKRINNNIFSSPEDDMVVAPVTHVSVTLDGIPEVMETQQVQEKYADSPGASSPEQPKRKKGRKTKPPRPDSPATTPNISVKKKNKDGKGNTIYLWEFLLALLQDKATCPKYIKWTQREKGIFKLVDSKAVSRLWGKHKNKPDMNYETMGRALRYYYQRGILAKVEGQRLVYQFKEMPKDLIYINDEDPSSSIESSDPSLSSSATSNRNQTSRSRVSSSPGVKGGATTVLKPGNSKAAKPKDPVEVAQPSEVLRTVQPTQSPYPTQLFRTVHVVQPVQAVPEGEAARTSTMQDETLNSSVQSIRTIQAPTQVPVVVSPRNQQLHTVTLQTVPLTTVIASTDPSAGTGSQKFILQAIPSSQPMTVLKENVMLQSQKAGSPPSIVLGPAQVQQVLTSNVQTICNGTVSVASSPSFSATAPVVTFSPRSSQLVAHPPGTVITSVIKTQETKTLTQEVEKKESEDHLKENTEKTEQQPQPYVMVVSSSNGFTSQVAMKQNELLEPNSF
Chain of ELF4 (Q99607 whole entry): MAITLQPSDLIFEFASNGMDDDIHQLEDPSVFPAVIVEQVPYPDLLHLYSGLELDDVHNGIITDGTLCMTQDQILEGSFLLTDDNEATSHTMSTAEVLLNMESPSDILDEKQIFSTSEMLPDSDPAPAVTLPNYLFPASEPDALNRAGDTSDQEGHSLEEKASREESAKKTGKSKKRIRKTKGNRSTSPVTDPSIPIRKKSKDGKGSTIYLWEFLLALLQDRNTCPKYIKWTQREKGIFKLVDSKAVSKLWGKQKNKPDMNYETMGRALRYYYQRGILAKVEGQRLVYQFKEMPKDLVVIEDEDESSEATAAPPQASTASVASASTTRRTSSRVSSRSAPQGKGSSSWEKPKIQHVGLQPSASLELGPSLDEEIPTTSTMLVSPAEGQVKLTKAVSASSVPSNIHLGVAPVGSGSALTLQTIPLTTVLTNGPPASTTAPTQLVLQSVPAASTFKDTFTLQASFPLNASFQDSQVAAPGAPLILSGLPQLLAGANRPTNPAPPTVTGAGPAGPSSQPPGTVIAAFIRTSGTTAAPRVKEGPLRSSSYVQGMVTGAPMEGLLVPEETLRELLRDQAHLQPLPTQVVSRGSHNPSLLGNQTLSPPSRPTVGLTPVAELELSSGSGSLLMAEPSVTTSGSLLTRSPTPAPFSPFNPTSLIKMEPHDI

For the sequence ATTGAG, the binding signal is 1.08 fold enrichment (6-mer frequency, TF over GST control) with FLI1; 1.12 fold enrichment (6-mer frequency, TF over GST control) in the assay with ELK1; 1 fold enrichment (6-mer frequency, TF over GST control) with ELF1; 1.01 fold enrichment (6-mer frequency, TF over GST control) with EHF; 1 fold enrichment (6-mer frequency, TF over GST control) in the assay with SPI1; 1.05 fold enrichment (6-mer frequency, TF over GST control) with ELF4. In addition, the binding signal with ELF3 is 1 fold enrichment (6-mer frequency, TF over GST control); with CRX it was 1.11 fold enrichment (6-mer frequency, TF over GST control); with ETV1, 1.01 fold enrichment (6-mer frequency, TF over GST control); with ERF it was 1.02 fold enrichment (6-mer frequency, TF over GST control); in the assay with ETS2 it was 1 fold enrichment (6-mer frequency, TF over GST control); with SPDEF it was 1.01 fold enrichment (6-mer frequency, TF over GST control). Moreover, the binding signal in the assay with ETV7 was 1.08 fold enrichment (6-mer frequency, TF over GST control).
